Screening results deposited in PubChem by National Center for Advancing Translational Sciences (NCATS).
Casp7 inh: blocks human caspase-7 allosterically or competitively. P55210. Potency, µM (series often up to 57.5 µM), hits mostly inhibitors. 75,000 compounds, 0.02% hits. recombinant caspase-7, Ac-DEVD-AFC fluorescence rate. AID 889; active = well fitted inhibition curve with a large enough effect in the main read-out, with a control signal flat, not every such curve was filed as active; inconclusive = small, poorly fitted or top-dose-only effect, or a change in a side signal
Pol III holo inh: blocks replication by bacterial DNA polymerase III holoenzyme; reconstituted DNA polymerase III holoenzyme replication, biochemical; Potency, µM (highest dose often 57.1 µM); 71,000 compounds, 0.25% hits
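Reconstituted *E. coli* holoenzyme (0.35 nM Pol III, 1 nM beta, 154 nM SSB, 2 nM primase) was preincubated with compound for 15 min at RT. Synthesis on 1.4 nM ssM13Gori ran 35 min, then was stopped with PicoGreen/EDTA and read as dsDNA fluorescence.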
Tau filament bind: binders of human tau filaments; P10636; recombinant tau filaments, thioflavin S fluorescence, 15 h; filaments grown with octadecylsulfate alongside compound; Potency, µM (doses to about 57.1 µM); 71,000 compounds, 2% hits;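 note: actives lower thioflavin S fluorescence by blocking filaments or displacing dye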
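Assay mix: 1 uM His-tagged tau, 30 uM sodium octadecylsulfate, thioflavine S dye in HEPES/NaCl/DTT buffer. Compound is added prior to the inducer. Fluorescence after 15 h at 37 C.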
ALOX15 inhib: inhibitors of human 15-lipoxygenase (ALOX15) | Potency, µM (doses to about 57.1 µM), usual class: inhibitors | 74,000 compounds, 1.4% hits | AID 887 | P16050 | purified 15hLO-1, xylenol orange hydroperoxide absorbance; note: nearly all actives have a fitted effect of over 55% in size
Target sequence (P16050 whole entry, looked up): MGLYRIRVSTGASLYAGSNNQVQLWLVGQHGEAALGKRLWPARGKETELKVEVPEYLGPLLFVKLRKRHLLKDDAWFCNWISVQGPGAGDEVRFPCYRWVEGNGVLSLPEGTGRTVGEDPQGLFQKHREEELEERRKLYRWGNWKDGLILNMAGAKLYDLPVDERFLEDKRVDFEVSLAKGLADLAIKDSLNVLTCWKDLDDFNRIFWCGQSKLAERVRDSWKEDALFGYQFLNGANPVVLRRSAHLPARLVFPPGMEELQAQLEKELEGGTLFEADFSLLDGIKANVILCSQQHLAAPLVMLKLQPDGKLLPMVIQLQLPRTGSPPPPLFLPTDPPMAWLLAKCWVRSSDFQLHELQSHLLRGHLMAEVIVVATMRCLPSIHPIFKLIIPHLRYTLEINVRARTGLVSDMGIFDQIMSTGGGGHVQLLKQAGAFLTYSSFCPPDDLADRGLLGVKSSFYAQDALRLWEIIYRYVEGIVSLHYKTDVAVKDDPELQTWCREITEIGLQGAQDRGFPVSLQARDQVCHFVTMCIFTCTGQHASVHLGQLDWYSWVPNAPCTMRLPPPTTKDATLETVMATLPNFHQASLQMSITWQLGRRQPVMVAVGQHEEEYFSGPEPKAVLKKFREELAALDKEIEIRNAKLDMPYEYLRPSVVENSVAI
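Inhibition is scored from a chromogenic endpoint. After 15 min enzyme-compound contact, arachidonic acid (50 uM final) reacts 6 min with 40 nM 15hLO-1 at room temperature, then Fe-XO reagent is added for 30 min and absorbance ratio recorded.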
Caspase-1 inhib: caspase-1 (human) inhibition, allosteric or competitive; P29466; Caspase-1 enzyme, Ac-WEHD-AFC fluorogenic rate; Potency, µM (top dose mostly 57.5 µM), actives largely listed as inhibitors; 75,000 compounds, 0.03% hits; AID 900
Tau ThS bind: tau filament binding by ThS displacement | shares compounds with Tau filament bind | recombinant tau filaments, Thioflavin S fluorescence displacement | Potency, µM | 60 compounds, 40% hits | AID 911; calls by dose curve
aSyn ThS bind: alpha-synuclein fibril binding by ThS displacement; shares compounds with Tau filament bind; recombinant alpha-synuclein fibrils, ThS fluorescence displacement; Potency, µM; 60 compounds, 40% hits; AID 937; calls by dose curve
Abeta ThS bind: compounds binding human beta amyloid fibrils, displacing Thioflavin S; shares compounds with Tau filament bind; Abeta1-42 fibrillization, thioflavin S fluorescence, overnight 37 C; 60 compounds, 50% hits; AID 956; Potency, µM; calls by dose curve
Numbers stand for hits; - = inactive; ? = inconclusive; . = not tested or not shown; [ ] = dose if it differs, or a comment. Rows were chosen to be rich in hits. Some 3.2% of all compounds tested hit in one or more screens of this group. Unless noted, calls come from the whole dose curve; as a rule, active = well fitted curve in the direction sought with a large enough effect; inconclusive = small, poorly fitted or top-dose-only effect, or another doubt; inactive = no such curve, though single readings can be large; an effect the other way counts as inactive or inconclusive.

SMILES	Casp7 inh	Pol III holo inh	Tau filament bind	ALOX15 inhib	Caspase-1 inhib	Tau ThS bind	aSyn ThS bind	Abeta ThS bind
Cc1cc(N2CCOCC2)cc(C)[n+]1[O-]	-	-	-	-	-	.	.	.
C=CCOC(=O)C(C#N)c1nc2ccccc2nc1N1CCN(c2ccccc2OC)CC1 (stereo unspecified)	-	-	2.5µM	-	-	4µM	1.4µM	1.1µM
Cc1ccc(C2C3=C(CCCC3=O)Nc3[nH]c(=S)[nH]c(=O)c32)cc1 (stereo unspecified)	-	-	-	20µM	-	.	.	.
CN(C)c1nc(-c2ccoc2)nc2ccccc12	-	-	16µM	?	-	.	.	.
CN(C)CCCn1cc(C2=C(c3c[nH]c4ccccc34)C(=O)NC2=O)c2ccccc21	-	-	2µM	-	-	.	.	.
COCCCn1c(=N)c(C(=O)NCC2CCCO2)cc2c(=O)n3cccc(C)c3nc21 (stereo unspecified)	?	-	-	-	.	?	?	?
Cc1cc2cc(CN3C(=O)c4ccccc4C3=O)ccc2n1C	-	-	20µM	?	-	.	.	.
Nc1ccc2nc(-c3ccc(Cl)cc3)[nH]c2c1	-	-	7.9µM	-	-	-	?	?
COc1cc(OC)c(/C=C2/C(=O)Nc3ccccc32)c(OC)c1	-	-	-	-	-	-	-	-
Cc1cccn2c(=O)c3cc(C(=O)NCCN4CCOCC4)c(=N)n(CCc4ccccc4)c3nc12	?	-	0.5µM	-	.	-	?	-
COC(=O)c1ccc(C(NC(=O)OCc2ccccc2)/C(F)=C/[C@@H](C)C(=O)NCc2cccnc2)cc1 (stereo partly specified)	-	-	-	-	-	.	.	.
CCN1CCN(c2nc3ccccc3nc2C(C#N)C(=O)OC2CCCCC2)CC1 (stereo unspecified)	-	-	0.79µM	?	-	2.8µM	1.8µM	1.4µM
Nc1ccccc1NC(=O)c1ccccc1	-	-	-	-	-	-	-	-
CC(=O)Nc1cccc(NC(=O)Nc2ccc(C(C)=O)cc2)c1	-	-	-	-	-	.	.	.
N#CC1=C2SCN(Cc3ccccc3)CN2C(=O)CC1c1cccs1 (stereo unspecified)	?	-	-	?	?	.	.	.
COc1ccccc1CNc1nc2ccccc2n1CCN1CCCCC1	-	-	-	-	-	.	.	.
COc1ccc(Cc2nnc3n2N=C(c2cc4ccccc4o2)CS3)cc1OC	-	-	31.6µM	-	-	.	.	.
Cc1ccc2nc(NC(=O)C3CCCN(S(=O)(=O)c4cccc5nsnc45)C3)sc2c1 (stereo unspecified)	-	-	7.9µM	?	-	-	?	-
O=C1c2ccccc2-c2onc3ccc(NCCCn4ccnc4)c1c23	-	-	0.13µM	-	-	5.5µM	3.2µM	2.2µM
N[C@@H](CO)C(=O)NNCc1ccc(O)c(O)c1O	-	-	-	-	-	.	.	.
CCC1OCCC=CC1C (stereo unspecified)	-[11.5 µM]	.	.	-[11.4 µM]	-[11.5 µM]	.	.	.
CC[C@H](C)C(=O)O[C@@H]1CCC=C2C=C[C@H](C)[C@@H](CC[C@H]3C[C@@H](O)CC(=O)O3)[C@H]21	.	-	-	.	.	.	.	.
C/C=C1\C(=O)C[C@H]2[C@@H]3CCC4=CC(=O)CC[C@]4(C)[C@H]3CC[C@]12C	-	-	-	-	-	.	.	.
O=C(O)Cn1c(=O)oc2cc(S(=O)(=O)N3CCOCC3)ccc21	-	-	-	-	-	.	.	.
CC(C)[C@@H](CC(=O)N[C@@H]1CCCC[C@H]1C(=O)N[C@H](CC(=O)N[C@@H](CCC(=O)O)CC(=O)O)Cc1ccccc1)NC(=O)C[C@H](CO)NC(=O)[C@@H]1CCCC[C@H]1N	.	-	-	.	.	.	.	.
SMILES	Casp7 inh	Pol III holo inh	Tau filament bind	ALOX15 inhib	Caspase-1 inhib	Tau ThS bind	aSyn ThS bind	Abeta ThS bind
COc1cccc(C(=O)Nc2ccc(C)cc2)c1	-	-	-	-	-	.	.	.
CC1(C)CC(=O)C(C(=O)CCCCC(=O)C2C(=O)CC(C)(C)CC2=O)C(=O)C1	-	-	-	-	-	-	-	-
O=C1CCC[C@@H](C2=CCCCC2=O)C1	-[11.5 µM]	.	.	-[11.4 µM]	-[11.5 µM]	.	.	.
Cc1ccc2nc(-c3ccc(N=Nc4cc(S(=O)(=O)O)c5ccccc5c4O)cc3)sc2c1S(=O)(=O)O	.	.	.	.	.	2.1µM	9.5µM	?
COc1ccc2nc(N=Nc3ccc(N(C)C)cc3)sc2c1	.	.	.	.	.	0.1µM	-	0.1µM
C=CCn1cnc2c(c1=O)c1nc3ccccc3nc1n2/N=C/c1cccc(OC)c1	-	-	3.16µM	-	-	.	.	.
Cc1cc(C)c2nc(N3CCCC(C(=O)NCCN4CCOCC4)C3)sc2c1 (stereo unspecified)	-	-	-	-	-	-	-	-
CN1CCN(c2ncc3nc(-c4cccc(C#N)c4)c(=O)n(CCC#N)c3n2)CC1	?	-	-	-	.	.	.	.
O=C(O)CCc1ccc(-c2ccccc2)[nH]1	-[11.5 µM]	-[11.4 µM]	-[11.4 µM]	-[11.4 µM]	-[11.5 µM]	.	.	.
CCN(CC)CCN(Cc1cc2cc3c(cc2[nH]c1=O)OCCO3)C(=O)NC1CCCCC1	-	-	-	-	-	.	.	.
Cc1cccc(NC(=O)Nc2cccc(C#N)c2)n1	-	-	-	-	-	.	.	.
CCCNC(=O)OC[C@H]1O[C@@H](CCO/N=C\[C@@H](NS(=O)(=O)c2ccc(C)cc2)[C@H](C)/C=C\CC(=O)OC)C=C[C@@H]1Oc1ccc(OC)cc1	-[11.5 µM]	.	.	-[11.4 µM]	-[11.5 µM]	.	.	.
CCN(CC)CCCn1c(=S)[nH]c2ccccc2c1=O	-	-	-	-	-	.	.	.
NC(=O)C[C@H](N)C(N)=O	-[11.5 µM]	-[11.4 µM]	-[11.4 µM]	-[11.4 µM]	-[11.5 µM]	.	.	.
C[C@@H]1NCC[C@H](CC(=O)O)[C@H]1CC(=O)O	-[11.5 µM]	-[11.4 µM]	-[11.4 µM]	-[11.4 µM]	-[11.5 µM]	.	.	.
Cc1cc(=O)oc2c1ccc1oc(/C(=N/O)c3ccccc3)c(C)c12	-	-	-	7.9µM	-	.	.	.
N#Cc1c(-c2ccco2)cc(-c2cccnc2)nc1N	-	32µM	-	7.9µM	-	.	.	.
CCn1cc(SCC(N)=O)c2ccccc21	-	-	-	-	-	.	.	.
O=C1c2ccccc2C(=O)N1C[C@]1(C(=O)O)NCCS1(=O)=O	-[11.5 µM]	-[11.4 µM]	-[11.4 µM]	-[11.4 µM]	-[11.5 µM]	.	.	.
CCOc1ccc(NC(=O)c2ccco2)cc1	-	-	-	-	-	.	.	.
Cc1ccccc1/C=C\C1=NCCN1	-	-	-	-	-	.	.	.
Cc1ccc2nc(NC(=O)C3CCN(S(=O)(=O)c4cccc5nsnc45)CC3)sc2c1	-	-	5µM	?	-	-	?	-
